Sampled rows, rich in hits. Any-hit rate of the full collection: about 19%.
IL1B secr inh: inhibitors of inflammasome signaling (IL-1 beta secretion). THP-1 LPS/ATP IL-1B secretion, AlphaLISA, 16 h; hits give low values. activity change, % at 57.5 µM. 4.7% of 360,000 active. AID 743279; in the data active = activity change below about -50%; inconclusive = mostly about -30% to -49%; also: % is scaled to controls: 0 for no effect and ±100 for the full control effect
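Secreted IL-1B measured by AlphaLISA bead assay after 16 h compound exposure of THP-1 cells; compounds (final up to 57.5 uM) added 1 h before LPS (250 ng/mL) and ATP (1.25 mM) stimulation; lower signal means less secretion.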
HepG2 viability: kills HepG2 cells in TGF-b inhibitor counter-screen. HepG2 CAGA-GFP viability, ATP luminescence, 18 h. Potency, µM (titrated, usually from 46.1 µM), for the others: at the highest dose activity change, negative = cytotoxicity, usual class: cytotoxic. 0.76% of 410,000 active; also: potency is read from the fitted curve at half-maximal effect
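HepG2 CAGA-GFP cells (1000/well, DMEM with 1% FBS) received compound, then TGF-beta at 500 pg/mL final, and were incubated 18 hours at 37 degrees C. Viability was read by CellTiter-Glo luminescence. Media-only wells were set as complete cell-killing and DMSO as no toxicity.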
TGFb inhibitor: TGF-b pathway inhibition; Potency, µM (top dose mostly 46.1 µM), inactives show at the top dose activity, negative = inhibition, actives largely listed as inhibitors; HepG2 CAGA-GFP TGF-b/SMAD3 reporter, GFP fluorescence, 18 h; TGF-beta stimulated, 500 pg/mL final; AID 588855; 1.2% of 410,000 active; also: potency is read from the fitted curve at half-maximal effect; % is scaled to controls: 0 for no effect and ±100 for the full control effect; nearly all actives have a fitted effect of over 65% in size
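Inhibition was scored as loss of TGF-beta-induced (500 pg/mL final, 18 hours, 37 degrees C) GFP in HEPG2 cells carrying a CAGA-GFP reporter, in DMEM with 1% FBS. Well GFP was summed per cell; Activity was normalised to unstimulated and stimulated DMSO wells, then concentration-response fitting.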
TDP1 cell CPT: DT40-hTDP1 cell growth loss with CPT. chicken DT40 Tdp1-/-;hTDP1 cells + 20 nM CPT, ATP luminescence, 48 h. Potency, µM (highest dose often 46.2 µM), without a hit: at the top dose activity change, negative = growth inhibition, hits mostly inhibitors. 12% of 420,000 active; also: potency is read from the fitted curve at half-maximal effect; % is scaled to controls: 0 for no effect and ±100 for the full control effect; nearly all actives have a fitted effect of over 55% in size
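Chicken DT40 Tdp1-/- cells complemented with human TDP1, 400 cells/well, exposed to compounds plus 20 nM camptothecin for at least 48 h at 37 C; viability read as ATP content by CellTiter-Glo luminescence.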
TDP1 cell noCPT: qHTS for Inhibitors of human tyrosyl-DNA phosphodiesterase 1 (TDP1): qHTS in cells in absence of CPT | DT40 Tdp1-/- hTDP1 cells, no CPT, ATP luminescence, 48 h | 15% of 420,000 active | Potency, µM (series often up to 46.2 µM), without a hit: at the top dose activity change, negative = growth inhibition, most hits filed as inhibitors; also: potency is read from the fitted curve at half-maximal effect; % is scaled to controls: 0 for no effect and ±100 for the full control effect; nearly all actives have a fitted effect of over 55% in size
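DT40 Tdp1-/-;hTDP1 cells, no CPT (DMSO vehicle only), 400 cells/well; compounds pin-transferred; ≥48 hr, 37 °C; CellTiter-Glo 30 min RT dark, luminescence read.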
TDP1 block: blocks human tyrosyl-DNA phosphodiesterase 1; recombinant TDP1, AlphaScreen DNA substrate cleavage; Potency, µM (titrated, usually from 130 µM), inactives show at the top dose activity change, negative = inhibition, actives largely listed as inhibitors; 0.28% of 350,000 active; also: potency is read from the fitted curve at half-maximal effect; % is scaled to controls: 0 for no effect and ±100 for the full control effect; nearly all actives have a fitted effect of over 40% in size
Target sequence (Q9NUW8 whole entry, looked up): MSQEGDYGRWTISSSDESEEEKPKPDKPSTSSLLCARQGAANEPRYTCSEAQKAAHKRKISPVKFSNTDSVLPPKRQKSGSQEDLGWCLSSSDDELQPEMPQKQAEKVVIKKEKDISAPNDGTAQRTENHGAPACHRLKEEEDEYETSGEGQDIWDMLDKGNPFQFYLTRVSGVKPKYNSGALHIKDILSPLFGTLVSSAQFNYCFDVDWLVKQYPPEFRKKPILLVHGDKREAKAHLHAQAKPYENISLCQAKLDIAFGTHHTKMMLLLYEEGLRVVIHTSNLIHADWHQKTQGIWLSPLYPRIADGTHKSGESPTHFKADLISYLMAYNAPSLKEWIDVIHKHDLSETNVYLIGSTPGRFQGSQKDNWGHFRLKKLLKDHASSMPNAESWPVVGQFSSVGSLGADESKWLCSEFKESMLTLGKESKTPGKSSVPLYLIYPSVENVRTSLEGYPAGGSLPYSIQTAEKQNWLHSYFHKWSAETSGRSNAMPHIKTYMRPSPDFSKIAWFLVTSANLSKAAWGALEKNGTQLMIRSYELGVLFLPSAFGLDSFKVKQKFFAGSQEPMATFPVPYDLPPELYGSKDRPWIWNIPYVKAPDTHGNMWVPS
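Enzyme-compound mixtures sat 15 min at room temperature, followed by a 5 min reaction with 15 nM final substrate and 10 min with AlphaScreen beads. Recombinant human Tdp1 was used at 1 nM final.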
* = called active by the depositor; i = inactive; ? = inconclusive; · = no result given; ! = not confirmed by another sample; [ ] = dose if it differs, or a comment. Unless noted, calls follow the shape of the dose curve; as a rule, active = well fitted curve in the direction sought with a large enough effect; inconclusive = small, poorly fitted or top-dose-only effect, or another doubt; inactive = no such curve, though single readings can be large; an effect the other way counts as inactive or inconclusive.

SMILES	IL1B secr inh	HepG2 viability	TGFb inhibitor	TDP1 cell CPT	TDP1 cell noCPT	TDP1 block
CC(Sc1nnc(CN2CCCC2)n1Cc1ccccc1)C(=O)Nc1ccc(F)cc1Cl (stereo not given)	?	-10%	?	18µM*	26µM*	·
CN(C(=O)CSc1nnc(-c2ccc([N+](=O)[O-])cc2)o1)c1ccccc1	·	-10%	-2%	16µM*	?	-12%
C[C@@H](c1ccccc1)N1C[C@H]2CCCN2c2cc(Br)ccc2S1(=O)=O	0	-17%	?	18µM*	?	0%[56.1 µM]
COc1cccc(-c2nnc(NC(=O)c3ccco3)s2)c1	-7	0%	-2%	-7%	?	1%
CCCCNC(=O)C1CC(c2c(Cl)cccc2Cl)=NO1 (stereo not given)	20	2%	-4%	9.2µM*	9.2µM*	1%
CC(C)(C)[C@H]1COC(=O)[C@@H](Cc2ccc(F)cc2)C/C=C\C[C@@H](CC(=O)N[C@@H](CO)Cc2ccccc2)C(=O)N1	-25	-15%	-9%	?	18µM*	2%
COc1ccc(C(C)(O)c2nc(-c3ccc(N(C)C)cc3)cs2)cc1 (stereo not given)	-10	-6%	1%	18µM*	16µM*	·
CC(C)[C@H](NC(=O)c1ccccc1)C(=O)OCC(=O)c1ccc2c(c1)NC(=O)CO2	0	10%	-6%	4.6µM*	5.8µM*	3%
COC(=O)c1cn(NC(=O)c2cc([N+](=O)[O-])ccc2F)c(=O)c2ccccc12	-93*	-6%	-18%	3.3µM*	4.6µM*	8%
CC(C)=CCc1c(O)ccc2c1OC(c1ccc(O)c(O)c1)CC2=O (stereo not given)	37	-20%	5%	10µM*	13µM*	3%
COc1ccccc1C(=O)n1nc(-c2ccco2)nc1NCc1ccc(Cl)cc1	·	7%	·	-22%	?	6%
N/C(=N\OC(=O)C(c1ccccc1)c1ccccc1)c1ccncc1	-14	0%	11%	-4%	29µM*	·
CCn1cc(C(=O)O)c(=O)c2cnc(N3CCN(C(=S)Nc4ccccc4Cl)CC3)nc21	0	-2%	-7%	-39%	?	1%
COc1cc(/C=C/C(=O)OCC(=O)NC(=O)NC(C)C)cc(S(=O)(=O)N2CCc3ccccc32)c1OC	?	6%	?	?	21µM*	2%
CCCN(CC(=O)Nc1ccccc1OC)C(=O)c1ccc2[nH]c3c(c2c1)CC(C)CC3 (stereo not given)	-59*	-25%	?	?	?	8%
O=C(Nc1ccc(CN2CCCCC2)cc1)Nc1ccccc1Cl	?	-26%	-4%	?	?	1%
COc1cccc(-n2c(=O)c3c(C)c(C)sc3n(CC(=O)NCCc3ccc(OC)c(OC)c3)c2=O)c1	·	-20%	0%	-20%	-13%	1%
CC(=O)c1ccc(NC(=O)c2nc(-c3ccccc3)n(-c3ccccc3)n2)cc1	·	-33%	5%	?	21µM*	11%
O=C(COc1c(Cl)cc(Cl)cc1Cl)c1ccc(Cl)cc1	18	2%	-18%	4%	-12%	1%
C=C1C(=O)O[C@@H]2[C@H]1CC[C@H](C)[C@]1(O)CCC(=O)[C@@]21C	-69*	4%	?	23µM*	?	·
CCc1ccc(C(=O)NNC(=O)C2CSC3(C)CCC(=O)N23)cc1 (stereo not given)	1	3%	3%	1%	-7%	-6%
O=C(Nc1ccc(Cl)cc1)OCCN1CCOCC1	21	12%	0%	-4%	-29%	·
Cc1cccc(C(=O)NCc2cn3cccc(C)c3n2)c1	·	2%	-15%	-7%	2%	11%
CC(=O)n1cc([C@H]2C=C(C(=O)N3CCN(Cc4ccc5c(c4)OCO5)CC3)O[C@@H](OCCCCO)C2)c2ccccc21	-16	-14%	-5%	16µM*	?	5%
O=C(NC1CCCCC1)C(c1ccc(F)cc1)N(Cc1cccs1)C(=O)CN1C(=O)c2ccccc2S1(=O)=O (stereo not given)	40	-1%	-25%	16µM*	16µM*	0%
SMILES	IL1B secr inh	HepG2 viability	TGFb inhibitor	TDP1 cell CPT	TDP1 cell noCPT	TDP1 block
C[C@@H]1CN([C@@H](C)CO)S(=O)(=O)c2ccc(Br)cc2O[C@H]1CN(C)C(=O)C1CCOCC1	-5	-1%	-3%	9%	-3%	·
CC(C)C(c1nnnn1C(C)(C)C)N1CCC(Cc2ccccc2)CC1 (stereo not given)	-76*	2%	-32%	?	?	8%
COc1cccc(Cn2c(Oc3cc(C)cc(C)c3)nc3c2c(=O)n(C)c(=O)n3C)c1	·	-3%	0%	?	?	·
COC(=O)[C@@]12CCCCN1[C@H](c1ccc(-c3ccccc3)c(OC)c1)[C@H]1C(=O)N(C)C(=O)[C@H]12	43	9%	-5%	?	13µM*	3%
Cc1ccc([C@H]2C[C@@H](O)[C@H](n3cc(COC(=O)c4ccccc4)nn3)CN2Cc2cccs2)cc1	21	-9%	-11%	?	?	·
COc1cc(NS(=O)(=O)c2ccc3[nH]c4c(c3c2)CCCCCC4)cc(OC)c1	·	-103%	13µM*	?	12µM*	11%
O=C(/C=C/c1cccc([N+](=O)[O-])c1)Nc1ccc(NC(=O)c2cccs2)cc1	8	27%	9%	5%	3%	-4%
CC1(C(=O)N2Cc3ccccc3C2)CCN1C(=O)C1(c2ccc(Cl)cc2)CC1 (stereo not given)	-17	-14%	-23%	16µM*	?	·
Cc1c(Nc2c3ccccc3nc3ccccc23)c(=O)n(-c2ccccc2)n1C	6	-39%	0%	-9%	-15%	1%
Cc1nc2nc(CNC(=O)OC(C)(C)C)nn2c(C)c1CCC(=O)NCc1ccc(F)cc1	·	-54%	5%	1%	-16%	-3%
Cc1ccc(-c2nnc(SCc3ccccc3)o2)cc1	·	-19%	7%	-16%	-20%	-9%
Cc1cccc(NC(=O)[C@@H]2CCCN2S(=O)(=O)c2ccc(Cl)cc2)c1	37	-1%	1%	?	-25%	-1%
Oc1ccc2ccccc2c1CNc1ccccc1	-29	-23%	-17%	?	?	·
O=C(O)CC1(CC(=O)Nc2cc(F)ccc2Cl)CCCCC1	3	-24%	-32%	-12%	-5%	0%
Oc1cc(-c2nc3ccccc3s2)cc2c1OCCN(Cc1cccn1-c1nccs1)C2	·	·	·	3%[9.04 µM]	?	·
CN(C)S(=O)(=O)N1CCC(n2cnc3cccnc32)CC1	·	11%	9%	0%	0%	3%
O=C(CSc1nccn1-c1ccc(F)cc1)Nc1nc2ccccc2s1	·	-41%	-29%	-1%	-16%	0%

Bioassay records from PubChem.
